Data taken from PubChem BioAssay (Tox21).
Results filed as inconclusive are left out. Activity calls are given as the source filed them. Unless noted, calls follow the shape of the dose curve; as a rule, active = well fitted curve in the direction sought with a large enough effect in the repeat runs; inconclusive = weak or mixed curves; inactive = no such curve, though single readings can be large; an effect the other way counts as inactive or inconclusive.

Tests used:
[1] = qHTS assay to identify small molecule antagonists of the retinoid acid receptor (RAR) signaling pathway - cell viability counter screen (AID 1159551); also: nearly all actives have a fitted effect of over 35% in size
Outline: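 Following overnight attachment, C3RL4 reporter cells received DMSO-dissolved compounds and then retinol (1 uM final). Six hours later at 37 C, ATP content was measured by CellTiter-Glo luminescence.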

[2] = qHTS assay to identify small molecule antagonists of the retinoic acid receptor (RAR) signaling pathway (AID 1159552; also: nearly all actives have a fitted effect of over 50% in size)
Outline: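 Using a RARE-driven luciferase construct in C3RL4 cells, retinol at 1 uM final provided the agonist stimulus while compounds were co-applied. After 6 hours at 37 C, luminescence was recorded to flag inhibitors of retinol signaling.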

[3] = qHTS assay to identify small molecule agonists of the retinoic acid receptor (RAR) signaling pathway (AID 1159553)
Outline: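 Cell line C3RL4, RARE luciferase reporter. Treatment: compounds in DMSO, 6 hr, 37 C, 5% CO2, after overnight plating. Detection: luminescence, 30 min RT after reagent.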

[4] = qHTS assay to identify small molecule antagonists of the estrogen related receptor (ERR) signaling pathway from Tox21 library - cell viability counter screen (AID 1224834); also: nearly all actives have a fitted effect of over 30% in size
Outline: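 Viability readout (CellTiter-Fluor fluorescence, 30 min at 37 C) multiplexed with the ERR assay; cells treated 17.5 h at 37 C with compounds delivered in DMSO.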

[5] = target: Luciferin 4-monooxygenase (Photinus pyralis) (UniProt P08659); test: qHTS assay to identify small molecule inhibitors of firefly luciferase (AID 1224835); also: nearly all actives have a fitted effect of over 25% in size
Chain of Luciferin 4-monooxygenase (Photinus pyralis) (P08659 whole entry, looked up): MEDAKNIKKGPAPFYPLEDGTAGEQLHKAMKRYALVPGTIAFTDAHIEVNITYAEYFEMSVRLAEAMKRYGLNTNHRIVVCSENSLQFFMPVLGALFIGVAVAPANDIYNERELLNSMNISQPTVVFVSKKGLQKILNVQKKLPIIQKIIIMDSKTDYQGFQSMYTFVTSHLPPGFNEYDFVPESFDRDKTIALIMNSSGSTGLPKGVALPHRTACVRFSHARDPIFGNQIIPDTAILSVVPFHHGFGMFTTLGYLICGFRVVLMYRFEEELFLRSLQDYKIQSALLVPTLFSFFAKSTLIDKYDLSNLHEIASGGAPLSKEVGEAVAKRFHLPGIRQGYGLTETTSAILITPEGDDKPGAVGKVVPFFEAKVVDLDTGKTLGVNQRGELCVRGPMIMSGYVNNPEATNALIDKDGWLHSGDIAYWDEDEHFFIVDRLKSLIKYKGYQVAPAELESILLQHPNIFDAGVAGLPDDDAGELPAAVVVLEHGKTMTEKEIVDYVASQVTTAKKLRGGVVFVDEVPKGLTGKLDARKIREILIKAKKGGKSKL
Outline: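 Biochemical qHTS: compounds run as interplate titrations against purified firefly enzyme, with D-luciferin and ATP each at its KM concentration. Light output recorded by CCD imaging.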

[6] = qHTS assay to identify small molecule antagonists of the constitutive androstane receptor (CAR) signaling pathway - cell viability counter screen (AID 1224837); also: nearly all actives have a fitted effect of over 45% in size
Outline: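 Fluorescence from CellTiter-Fluor served as the viability signal. Human hepatoma HepG2 cells stably bearing hCAR and CYP2B6-2.2kb received compound plus CITCO (50 nM final) for 23 hr.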

[7] = target: Nuclear receptor subfamily 1 group I member 3 (Homo sapiens) (UniProt Q14994); test: qHTS assay to identify small molecule antagonists of the constitutive androstane receptor (CAR) signaling pathway (AID 1224838);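 also: HepG2 cells stably expressing hCAR with CYP2B6 luciferase reporter stimulated by CITCO; nearly all actives have a fitted effect of over 40% in size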
Chain of Nuclear receptor subfamily 1 group I member 3 (Homo sapiens) (Q14994 whole entry, looked up): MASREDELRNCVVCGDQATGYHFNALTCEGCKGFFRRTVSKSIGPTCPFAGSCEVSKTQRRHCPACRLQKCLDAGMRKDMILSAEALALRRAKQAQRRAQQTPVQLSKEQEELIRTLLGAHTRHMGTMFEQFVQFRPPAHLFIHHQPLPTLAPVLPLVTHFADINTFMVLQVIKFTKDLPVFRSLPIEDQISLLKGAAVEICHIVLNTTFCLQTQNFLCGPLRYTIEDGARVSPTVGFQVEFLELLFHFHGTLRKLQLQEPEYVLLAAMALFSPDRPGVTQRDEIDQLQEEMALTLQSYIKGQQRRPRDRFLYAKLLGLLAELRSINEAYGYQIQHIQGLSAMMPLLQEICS
Outline: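 Quantitative HTS in double-stable HepG2-CYP2B6-hCAR cells. After 4 h plating, cells get compound (15 concentrations) and CITCO at 50 nM final, incubate 24 h at 37 C, then ONE-Glo luminescence is read.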

[8] = target: Nuclear receptor subfamily 1 group I member 3 (Homo sapiens) (UniProt Q14994); test: qHTS assay to identify small molecule agonists of the constitutive androstane receptor (CAR) signaling pathway (AID 1224839);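 also: HepG2 cells stably carrying human CAR and a CYP2B6 luciferase reporter; nearly all actives have a fitted effect of over 15% in size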
Outline: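 Using human hepatoma HepG2 cells engineered with hCAR and a CYP2B6-2.2kb reporter, 15-concentration compound series were incubated 24 h alongside PK11195 at 0.75 uM final, with luminescence quantified afterwards.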

[9] = qHTS assay to identify small molecule antagonists of the estrogen related receptor signaling pathway with the pleiotropic PPARgamma coactivator (PGC) from Tox21 10K library - cell viability counter screen (AID 1224840; active = well fitted cell-killing curve with a large enough effect in the repeat runs, not every such curve was filed as active; also: nearly all actives have a fitted effect of over 40% in size)
Outline: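 Compounds in DMSO, alongside positive and negative controls, were pinned onto PGC/ERR cells (2,000 per well). Exposure lasted 17.5 hours at 37 C, followed by a 30-minute CellTiter-Fluor incubation and fluorescence reading.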

[10] = qHTS assay to identify small molecule agonists of the estrogen related receptor signaling pathway with the pleiotropic PPARgamma coactivator (PGC) from Tox21 10K library (AID 1224842); also: nearly all actives have a fitted effect of over 15% in size
Outline: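 PGC/ERR reporter cell line, 2,000 cells per well, incubated 6 h at 37 C before 23 nL compound in DMSO was added. After 18 h at 37 C, One-Glo luminescence read following 30 min at room temperature.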

[11] = qHTS assay to identify small molecule agonists of the hypoxia (HIF-1) signaling pathway - cell viability counter screen (AID 1224844; calls by dose curve; also: nearly all actives have a fitted effect of over 50% in size)
Outline: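 Luminescent ATP content (CellTiter-Glo, 30 min, room temperature) served as the viability measure in HRE-bla ME-180 cells exposed to compounds for 17 hrs in low-serum medium (0.5% dialyzed FBS).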

[12] = qHTS assay to identify small molecule agonists of H2AX (AID 1224845; active = well fitted activation curve with a large enough effect in the signal ratio in the repeat runs, not every such curve was filed as active; the % refers to the signal ratio)
Outline: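 Wild-type CHO-K1 cells, plated overnight, exposed 3hr at 37C to 15 concentrations (0.76% DMSO final). Lysed, then HTRF anti-pH2AX (S139) cryptate and anti-H2AX-d2 antibodies, 24 hr room temperature; 665/620 nm emission read.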

[13] = qHTS assay to identify small molecule agonists of the hypoxia (HIF-1) signaling pathway (AID 1224846; active = well fitted activation curve with a large enough effect in the signal ratio in the repeat runs, not every such curve was filed as active; the % refers to the signal ratio)
Outline: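 Measured by blue/green FRET after loading CCF4-AM: beta-lactamase expressed from a hypoxia response element in ME-180 cells. Test agents were delivered in DMSO and left 17 hrs; cells had been plated 5 hrs earlier in low-serum (0.5% dialyzed FBS) medium.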

[14] = qHTS assay to identify small molecule agonists of H2AX - cell viability counter screen (AID 1224847; calls by dose curve; also: top concentration of the series differs between compounds; nearly all actives have a fitted effect of over 30% in size)
Outline: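 After overnight plating of 1000 CHO-K1 cells per well, a 15-concentration compound series was applied for 3 hr at 37C. Luminescence from CellTiter-Glo, read following 30 min at room temperature, reflected cell viability.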

[15] = qHTS assay to identify small molecule antagonists of the estrogen related receptor (ERR) signaling pathway from Tox21 library (AID 1224848); also: nearly all actives have a fitted effect of over 50% in size
Outline: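 Luminescent reporter read-out (ONE-Glo) from NTP's ERR cell line after 18 h treatment at 37 C with DMSO-dissolved Tox21 compounds; cells pre-plated 6 h beforehand at 2,000 per well.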

[16] = qHTS assay to identify small molecule agonists of the estrogen related receptor (ERR) signaling pathway from Tox21 library (AID 1224849; calls by dose curve; also: nearly all actives have a fitted effect of over 15% in size); conditions: ERR reporter cell line, ONE-Glo luciferase, 18 h; at 92.4 µM (top of the series) unless noted
Outline: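 We plated ERR reporter cells, waited 6 h, added compounds in DMSO by pin tool and incubated them 18 h at 37 C. ONE-Glo was then added and luminescence read after 30 min.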

[17] = qHTS RealTime-Glo MT Cell Viability Assay in HepG2 cells - 24 hour (AID 1224867); also: nearly all actives have a fitted effect of over 50% in size
Outline: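 Tox21 10K library screened in qHTS format on HepG2 cells carrying RealTime-Glo reagents. Compounds were added after a 5 h preincubation, and the luminescent signal from continuous culture was measured repeatedly during 40 h treatment.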

[18] = qHTS assay to identify small molecule antagonists of the estrogen related receptor signaling pathway with the pleiotropic PPARgamma coactivator (PGC) from Tox21 10K library (AID 1224841; call rule not given here; also: potency is read from the fitted curve at half-maximal effect)
Outline: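 Compound exposure ran 18 hours at 37 C in PGC/ERR cells (2,000/well) that had first rested 6 hours in a 37 C/5% CO2 incubator. Luciferase activity was then detected with One-Glo after a 30-minute room-temperature step.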

[19] = target: Thyrotropin receptor (Homo sapiens) (UniProt P16473); test: qHTS assay to identify small molecule agonists of the thyroid stimulating hormone receptor (TSHR) signaling pathway (AID 1224843; calls by dose curve; also: nearly all actives have a fitted effect of over 45% in size)
Chain of Thyrotropin receptor (Homo sapiens) (P16473 whole entry, looked up): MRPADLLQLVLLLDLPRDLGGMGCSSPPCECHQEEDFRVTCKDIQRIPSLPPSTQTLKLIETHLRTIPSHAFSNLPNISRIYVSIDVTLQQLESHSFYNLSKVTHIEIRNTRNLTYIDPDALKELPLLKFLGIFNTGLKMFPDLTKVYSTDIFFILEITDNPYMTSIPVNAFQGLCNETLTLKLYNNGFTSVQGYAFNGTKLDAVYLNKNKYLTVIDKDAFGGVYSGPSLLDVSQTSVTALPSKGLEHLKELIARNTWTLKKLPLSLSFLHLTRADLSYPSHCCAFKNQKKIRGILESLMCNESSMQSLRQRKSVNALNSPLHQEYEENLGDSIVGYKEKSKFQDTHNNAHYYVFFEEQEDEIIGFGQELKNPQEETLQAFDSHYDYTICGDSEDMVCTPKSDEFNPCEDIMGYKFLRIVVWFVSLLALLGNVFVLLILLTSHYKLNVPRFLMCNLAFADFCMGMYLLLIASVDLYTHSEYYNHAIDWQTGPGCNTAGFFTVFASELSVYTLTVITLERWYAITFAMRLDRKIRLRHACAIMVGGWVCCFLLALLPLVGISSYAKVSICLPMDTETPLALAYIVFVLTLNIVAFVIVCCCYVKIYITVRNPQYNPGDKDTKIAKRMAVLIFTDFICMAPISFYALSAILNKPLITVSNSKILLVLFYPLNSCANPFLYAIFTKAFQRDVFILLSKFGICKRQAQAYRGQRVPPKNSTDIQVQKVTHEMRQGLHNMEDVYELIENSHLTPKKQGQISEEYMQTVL
Outline: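 Steps: seed 800 TSHR-HEK293 cells per well; add test compound and hold 30 min at ambient temperature; dispense cAMP-d2 then anti-cAMP cryptate; incubate 1 h at ambient; measure fluorescence intensity.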
% is scaled to controls: 0 for no effect and ±100 for the full control effect.

Cc1ccccc1OCC(=O)O
inactive: outcome [1] | outcome [2] | Potency [3] | outcome [4] | Potency [5] | outcome [6] | outcome [7] | Potency [8] | outcome [9] | Potency [10] | outcome [11] | outcome [12] | outcome [13] | outcome [14] | outcome [15] | activity change, positive = activation [16] 0.72% | outcome [17]

C=CC(=O)OCCOCCOCC
inactive: outcome [1] | outcome [2] | Potency [3] | outcome [4] | Potency [5] | outcome [6] | outcome [9] | Potency [18] | Potency [10] | outcome [11] | outcome [12] | outcome [13] | outcome [14] | outcome [15] | outcome [17]

CC(C)C(C)C
inactive: outcome [1] | outcome [2] | Potency [3] | outcome [4] | Potency [5] | outcome [6] | Potency [8] | outcome [9] | Potency [19] | outcome [11] | outcome [12] | outcome [13] | outcome [14] | outcome [17]

CCCCNCC
inactive: outcome [1] | outcome [2] | Potency [3] | outcome [4] | Potency [5] | outcome [6] | Potency [8] | outcome [9] | Potency [19] | outcome [12] | outcome [13] | outcome [14] | outcome [17]

CCCCC(CC)CCC(CC(C)C)OS(=O)(=O)O (stereo unspecified)
inactive: outcome [1] | outcome [2] | Potency [3] | outcome [4] | Potency [5] | outcome [6] | outcome [7] | Potency [8] | outcome [9] | Potency [19] | outcome [12] | outcome [14] | outcome [17]

C/C(Cl)=C/CCl
inactive: outcome [1] | outcome [2] | Potency [3] | outcome [4] | Potency [5] | outcome [6] | outcome [7] | Potency [8] | outcome [9] | Potency [19] | outcome [11] | outcome [12] | outcome [13] | outcome [14] | outcome [17]

CNCCc1ccccn1
inactive: outcome [1] | outcome [2] | Potency [3] | outcome [4] | Potency [5] | outcome [6] | outcome [9] | Potency [19] | outcome [11] | outcome [12] | outcome [14] | outcome [17]

O=P(O)(O)C(O)(Cc1cccnc1)P(=O)(O)O
inactive: outcome [1] | outcome [2] | Potency [3] | outcome [4] | Potency [5] | outcome [6] | outcome [7] | Potency [8] | outcome [9] | outcome [11] | outcome [12] | outcome [13] | outcome [14] | outcome [17]

CN1C(CCl)Nc2cc(Cl)c(S(N)(=O)=O)cc2S1(=O)=O (stereo unspecified)
inactive: outcome [1] | outcome [2] | Potency [3] | outcome [4] | Potency [5] | outcome [6] | outcome [7] | Potency [8] | outcome [9] | Potency [18] | Potency [10] | outcome [12] | outcome [13] | outcome [14] | outcome [15] | activity change, positive = activation [16] 0.151% [at 42.5 µM] | outcome [17]

C=CCn1cc[n+](C)c1
inactive: outcome [1] | outcome [2] | Potency [3] | outcome [4] | Potency [5] | outcome [6] | outcome [9] | Potency [18] | Potency [10] | Potency [19] | outcome [11] | outcome [12] | outcome [13] | outcome [14] | outcome [15] | activity change, positive = activation [16] 5.14% | outcome [17]

C=COCCCCO
inactive: outcome [1] | outcome [2] | Potency [3] | outcome [4] | Potency [5] | outcome [6] | outcome [9] | Potency [18] | Potency [10] | Potency [19] | outcome [11] | outcome [12] | outcome [14] | activity change, positive = activation [16] -29.3% | outcome [17]

CN(C)c1cc(NC(=O)CNC(C)(C)C)c(O)c2c1C[C@H]1C[C@H]3[C@H](N(C)C)C(=O)C(C(N)=O)=C(O)[C@@]3(O)C(=O)C1=C2O
inactive: outcome [1] | outcome [2] | Potency [3] | outcome [4] | Potency [5] | outcome [6] | Potency [8] | outcome [9] | Potency [18] | outcome [13] | outcome [14] | outcome [15] | activity change, positive = activation [16] 1.19% [at 42.5 µM] | outcome [17]

CCCCc1ccc(Cl)cc1
inactive: outcome [1] | outcome [2] | Potency [3] | outcome [4] | Potency [5] | outcome [6] | outcome [9] | Potency [19] | outcome [11] | outcome [12] | outcome [13] | outcome [14] | outcome [17]

CCCCCCCCCCCC(C)=O
inactive: outcome [1] | outcome [2] | Potency [3] | outcome [4] | Potency [5] | outcome [6] | outcome [9] | Potency [18] | Potency [10] | Potency [19] | outcome [11] | outcome [12] | outcome [13] | outcome [14] | outcome [15] | activity change, positive = activation [16] -0.269% | outcome [17]

O=C1Nc2ccccc2C1=O
active: Potency [18] 13.6 µM
inactive: outcome [1] | outcome [2] | Potency [3] | outcome [4] | Potency [5] | outcome [7] | outcome [9] | Potency [10] | Potency [19] | outcome [11] | outcome [12] | outcome [13] | outcome [14] | outcome [15] | activity change, positive = activation [16] -1.92% | outcome [17]

CCCc1ncc(C(=O)O)s1
inactive: outcome [1] | outcome [2] | Potency [3] | outcome [4] | Potency [5] | outcome [6] | outcome [7] | Potency [8] | outcome [9] | Potency [18] | Potency [10] | outcome [11] | outcome [12] | outcome [13] | outcome [14] | outcome [15] | activity change, positive = activation [16] 3.45% [at 42.5 µM] | outcome [17]
